Entries with a potency or affinity are not part of this list.
system: Candida albicans; settings: 20 µM

| SMILES | Inhibition [%] |
| --- | --- |
| c1ccc(Oc2ccc(-c3cncc(-c4ccc5[nH]ccc5c4)n3)cc2)cc1 | 4.38 |
| COc1cccc(OC)c1C(=O)Nc1ccc(Cl)c(-c2nc3ccccc3s2)c1 | 4.58 |
| COc1ccc(C2=NN(C3CCCCCC3)C(=O)[C@@H]3CC=CC[C@H]23)cc1OCCCCOc1ccc(-c2nnn[nH]2)cc1 | 6.64 |
| Cc1ccc(-c2nc(CN(Cc3ccccn3)C(C)C)cs2)o1 | 5.03 |
| CCc1cc(=O)n(C)c(SC(C)C(=O)Nc2ccc(F)cc2)n1 (configuration not stated) | 0.76 |
| Cc1ccccc1CN1CCC(O)(c2ccc(Cl)c(C(F)(F)F)c2)CC1 | 3.22 |
| CCOc1ccccc1C(=O)Nc1cccc(-c2nc3ncccn3c2C)c1 | 6.34 |
| COc1ccc(C2=NCCN2)cc1-c1cn(-c2cccc(C3=NCCN3)c2)nn1.O=C(O)C(F)(F)F.O=C(O)C(F)(F)F | 2.35 |
| N#Cc1ccc(-c2ccc(OCC(N)=O)cc2)cc1 | 3.25 |
| CCc1ccc(C(NCc2nc(N)nc(N(C)C)n2)C(C)C)cc1 (configuration not stated) | 5.01 |
| CCNC(=O)C(C)Nc1nc(-c2cccnc2)nc2sc(C)c(C)c12 (configuration not stated) | 5.77 |
| CCc1nc2ccc(Cl)cn2c1C(=O)NCc1ccc(N2CCC(c3ccc(OC(F)(F)F)cc3)CC2)cc1 [TELACEBEC] | 2.34 |
| CCOc1ccc(OCC(=O)Nc2cc(C)cc(C)c2)cc1 | 9.23 |
| CCOc1ccc2cc(-c3nn(C(C)(C)C)c(N)c3C(N)=O)cnc2c1.Cl | 2.56 |
| Cc1ccc2nc(Cl)c(CNCc3cccs3)cc2c1 | 2.37 |
| CCc1ccc(S(=O)(=O)Nc2cc(CN3CCN(CCC(C)C)CC3)ccc2C)cc1 | 4.16 |
| Cc1ccccc1C(=O)N1N=C(Nc2ccccc2)SC1(C)C | 4 |
| Nc1ncc(Br)cc1-c1nc2cc(Cl)cnc2[nH]1 | 9.81 |

| SMILES | Inhibition [%] |
| --- | --- |
| Cc1cccc(Cn2ccc(NC(=O)c3ccc4c(c3)OCO4)n2)c1 | 6.79 |
| Cl.c1ccc(Oc2ccc(-c3cc(N4CCNCC4)[nH]n3)cc2)cc1 | 2.61 |
| O=C(NC1CC1)c1ccc(N2CCC(Cc3ccccc3)CC2)nc1 | 4.1 |
| O=C1N(Cc2cc3ccccc3s2)CC2CN(Cc3ccccc3)CCN12 (configuration not stated) | 2.62 |
| CNc1cc(C)nc(C2CN(C(=O)c3n[nH]c4ccccc34)CCO2)c1 (configuration not stated) | 2.95 |
| COc1ccc(N(CCc2cccc(C)n2)C(C)=O)cc1 | 2.97 |
| CC(C)(C)c1cc(C(=O)N2CCN(c3nccnc3C#N)CC2)n(Cc2ccccc2)n1 | 6.36 |
| CNC1C(OC2C(OC3C(O)C(O)C(NC(=N)N)C(O)C3NC(=N)N)OC(C)C2(O)C=O)OC(CO)C(O)C1O.CNC1C(OC2C(OC3C(O)C(O)C(NC(=N)N)C(O)C3NC(=N)N)OC(C)C2(O)C=O)OC(CO)C(O)C1O.O=S(=O)(O)O.O=S(=O)(O)O.O=S(=O)(O)O (configuration not stated) | 2.09 |
| CC(C)(C)CN1C(=O)C(c2ccccc2)(c2ccccc2)N=C1N | 3.38 |
| Cc1cccc(-c2nc(Nc3ccncn3)c3sccc3n2)n1 | 3.59 |
| Cl.Cn1ccnc1CNCCS(=O)(=O)c1cccc(Nc2ccc(-c3cccc(F)c3)cn2)c1 | 4.46 |
| CCC(=O)Nc1ccccc1C(=O)Nc1ccccn1 | 3.37 |
| O=C1COCc2ccc(Br)cc2N1Cc1ccc(C(F)(F)F)cc1 | 8.78 |
| CNC(=O)C1Cc2c([nH]c3cc(Cl)ccc23)C2(CCN(CCc3ccccc3)CC2)N1 (configuration not stated) | 3.22 |
| Cc1cc2nc(NC(=O)C(C)(C)C)nc(Cl)c2n1Cc1ccc(Cl)cc1 | 3.57 |
| CC(=O)N(CCN(C(=O)c1ccc(F)cc1)c1ccccc1)c1ccccc1 | 4.16 |
| COc1cccc2c(C)nc(N=C(N)N)nc12.O=C(O)C(F)(F)F.O=C(O)C(F)(F)F | 2.56 |
| O=C(c1[nH]nc2c1CCCC2)N1CCN(Cc2ccc3c(c2)OCO3)CC1 | 2.93 |

system: Cryptococcus neoformans; settings: Concentration 20 uM; ASSAY_TEST Inhibition of Fungal Growth; detection method Resazurin; Absorption (OD600-OD570); plate type 384well; NBS; CORNING #3640

| SMILES | Inhibition [%] |
| --- | --- |
| c1ccc(Oc2ccc(-c3cncc(-c4ccc5[nH]ccc5c4)n3)cc2)cc1 | -8.14 |
| COc1cccc(OC)c1C(=O)Nc1ccc(Cl)c(-c2nc3ccccc3s2)c1 | -8.77 |
| COc1ccc(C2=NN(C3CCCCCC3)C(=O)[C@@H]3CC=CC[C@H]23)cc1OCCCCOc1ccc(-c2nnn[nH]2)cc1 | -7.83 |
| Cc1ccc(-c2nc(CN(Cc3ccccn3)C(C)C)cs2)o1 | -5.74 |
| CCc1cc(=O)n(C)c(SC(C)C(=O)Nc2ccc(F)cc2)n1 (configuration not stated) | -9.3 |
| Cc1ccccc1CN1CCC(O)(c2ccc(Cl)c(C(F)(F)F)c2)CC1 | -6.41 |
| CCOc1ccccc1C(=O)Nc1cccc(-c2nc3ncccn3c2C)c1 | -7.75 |
| COc1ccc(C2=NCCN2)cc1-c1cn(-c2cccc(C3=NCCN3)c2)nn1.O=C(O)C(F)(F)F.O=C(O)C(F)(F)F | -2.18 |
| N#Cc1ccc(-c2ccc(OCC(N)=O)cc2)cc1 | -13.05 |
| CCc1ccc(C(NCc2nc(N)nc(N(C)C)n2)C(C)C)cc1 (configuration not stated) | -4.27 |
| CCNC(=O)C(C)Nc1nc(-c2cccnc2)nc2sc(C)c(C)c12 (configuration not stated) | -4.41 |
| CCc1nc2ccc(Cl)cn2c1C(=O)NCc1ccc(N2CCC(c3ccc(OC(F)(F)F)cc3)CC2)cc1 [TELACEBEC] | -3.29 |
| CCOc1ccc(OCC(=O)Nc2cc(C)cc(C)c2)cc1 | -6.41 |
| CCOc1ccc2cc(-c3nn(C(C)(C)C)c(N)c3C(N)=O)cnc2c1.Cl | -7.03 |
| Cc1ccc2nc(Cl)c(CNCc3cccs3)cc2c1 | -15.9 |
| CCc1ccc(S(=O)(=O)Nc2cc(CN3CCN(CCC(C)C)CC3)ccc2C)cc1 | -6.26 |
| Cc1ccccc1C(=O)N1N=C(Nc2ccccc2)SC1(C)C | -7.29 |
| Nc1ncc(Br)cc1-c1nc2cc(Cl)cnc2[nH]1 | 7.04 |

| SMILES | Inhibition [%] |
| --- | --- |
| Cc1cccc(Cn2ccc(NC(=O)c3ccc4c(c3)OCO4)n2)c1 | 3.81 |
| Cl.c1ccc(Oc2ccc(-c3cc(N4CCNCC4)[nH]n3)cc2)cc1 | -9.84 |
| O=C(NC1CC1)c1ccc(N2CCC(Cc3ccccc3)CC2)nc1 | -7.07 |
| O=C1N(Cc2cc3ccccc3s2)CC2CN(Cc3ccccc3)CCN12 (configuration not stated) | -4.73 |
| CNc1cc(C)nc(C2CN(C(=O)c3n[nH]c4ccccc34)CCO2)c1 (configuration not stated) | -9.16 |
| COc1ccc(N(CCc2cccc(C)n2)C(C)=O)cc1 | -4.26 |
| CC(C)(C)c1cc(C(=O)N2CCN(c3nccnc3C#N)CC2)n(Cc2ccccc2)n1 | 1.25 |
| CNC1C(OC2C(OC3C(O)C(O)C(NC(=N)N)C(O)C3NC(=N)N)OC(C)C2(O)C=O)OC(CO)C(O)C1O.CNC1C(OC2C(OC3C(O)C(O)C(NC(=N)N)C(O)C3NC(=N)N)OC(C)C2(O)C=O)OC(CO)C(O)C1O.O=S(=O)(O)O.O=S(=O)(O)O.O=S(=O)(O)O (configuration not stated) | -8.51 |
| CC(C)(C)CN1C(=O)C(c2ccccc2)(c2ccccc2)N=C1N | 1.98 |
| Cc1cccc(-c2nc(Nc3ccncn3)c3sccc3n2)n1 | 61.44 |
| Cl.Cn1ccnc1CNCCS(=O)(=O)c1cccc(Nc2ccc(-c3cccc(F)c3)cn2)c1 | -9.08 |
| CCC(=O)Nc1ccccc1C(=O)Nc1ccccn1 | -4.64 |
| O=C1COCc2ccc(Br)cc2N1Cc1ccc(C(F)(F)F)cc1 | -5.61 |
| CNC(=O)C1Cc2c([nH]c3cc(Cl)ccc23)C2(CCN(CCc3ccccc3)CC2)N1 (configuration not stated) | -13.49 |
| Cc1cc2nc(NC(=O)C(C)(C)C)nc(Cl)c2n1Cc1ccc(Cl)cc1 | -0.22 |
| CC(=O)N(CCN(C(=O)c1ccc(F)cc1)c1ccccc1)c1ccccc1 | -8.06 |
| COc1cccc2c(C)nc(N=C(N)N)nc12.O=C(O)C(F)(F)F.O=C(O)C(F)(F)F | -13.06 |
| O=C(c1[nH]nc2c1CCCC2)N1CCN(Cc2ccc3c(c2)OCO3)CC1 | -11.77 |
